# Assay results: PubChem BioAssay
# Values joined by “and” are separate entries in the source; they are usually repeats but may differ in a detail not shown here. Identical values can stand only once. Inconclusive results are not listed. Active and inactive are the calls of the source. Rule as the data show it, unless noted: active = inhibition above about 80%; inactive = the rest.
# Columns and labels:
# [1] = viability loss in pontine glioma line – cell-based, JHH-DIPG-1, MIPE4.0, CellTiter-Glo, qHTS, dose response (AID 1347062; cut-off not given, nearly all actives have AC50 up to about 27 µM;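 as to AC50: cells exposed to compound for two days before readout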); conditions: JHH-DIPG-1 viability, CellTiter-Glo ATP luminescence
# [2] = growth inhibition of DIPG cells – cell-based, MIPE4.0 library, CellTiter-Glo luminescence, qHTS (AID 1347066; cut-off not given, nearly all actives have AC50 up to about 30 µM;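 also: cells exposed to compound for 48 hours before readout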); conditions: SU-DIPG-VI viability, CellTiter-Glo ATP luminescence
# [3] = growth inhibition of DIPG cells – cell-based, MIPE5.0 library, qHTS (AID 1347068; cut-off not given, nearly all actives have IC50 up to about 30 µM;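 as to IC50: cells exposed to compound for 48 hours before viability readout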); conditions: SU-DIPG-XXV viability
# [4] = biological target: Mitogen-activated protein kinase 7 (Homo sapiens) (UniProt Q13164); experiment: Gal4-ERK5 driven luciferase induction – cell-based, HTS, primary screen (AID 1508626;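 active = luciferase signal above three times the same-plate solvent-only control wells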;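 also: luciferase driven by Gal4-ERK5 fusion binding five Gal4 sites before minimal TATA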); conditions: HeLa Gal4-ERK5 transactivation, 18 h, at 5 µM, stronger effect = higher value
# Sequence of Mitogen-activated protein kinase 7 (Homo sapiens) (Q13164 whole entry, looked up, the tested form may be a part): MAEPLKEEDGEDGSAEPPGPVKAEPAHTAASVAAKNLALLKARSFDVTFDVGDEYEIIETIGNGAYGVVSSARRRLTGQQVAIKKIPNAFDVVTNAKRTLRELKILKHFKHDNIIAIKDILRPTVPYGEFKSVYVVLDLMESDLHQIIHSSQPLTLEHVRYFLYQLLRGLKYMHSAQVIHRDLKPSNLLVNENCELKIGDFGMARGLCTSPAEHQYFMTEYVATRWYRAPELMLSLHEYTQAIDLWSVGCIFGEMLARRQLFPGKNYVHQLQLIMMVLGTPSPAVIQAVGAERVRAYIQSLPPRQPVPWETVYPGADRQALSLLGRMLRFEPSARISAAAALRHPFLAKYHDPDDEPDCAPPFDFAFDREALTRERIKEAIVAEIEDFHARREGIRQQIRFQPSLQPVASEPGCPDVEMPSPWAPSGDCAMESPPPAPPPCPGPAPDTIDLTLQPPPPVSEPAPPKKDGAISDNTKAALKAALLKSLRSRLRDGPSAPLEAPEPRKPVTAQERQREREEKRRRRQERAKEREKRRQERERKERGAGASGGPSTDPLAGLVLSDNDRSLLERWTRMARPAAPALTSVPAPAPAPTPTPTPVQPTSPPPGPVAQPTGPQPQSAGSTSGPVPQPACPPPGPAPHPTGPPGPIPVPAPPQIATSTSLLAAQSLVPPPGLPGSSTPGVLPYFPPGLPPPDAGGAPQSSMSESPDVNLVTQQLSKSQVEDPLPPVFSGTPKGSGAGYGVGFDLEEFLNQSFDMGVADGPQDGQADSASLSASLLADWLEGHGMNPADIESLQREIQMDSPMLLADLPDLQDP
# [5] = galactose survival enhancers in mitochondrial complex I cybrids – cell-based, galactose medium, ATP luminescence, primary screen (AID 1645843;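 active = z-score of at least 1.8 in each of two replicates, scored against plate mean and spread of sample wells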;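 also: positive z means more ATP and so rescue of galactose-driven cybrid death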); conditions: complex I mutant cybrid cells, 72 h, stronger effect = higher value
# [6] = viability loss in pontine glioma line – cell-based, SU-DIPG-IV, MIPE4.0, CellTiter-Glo, qHTS, dose response (AID 1347063; cut-off not given, nearly all actives have AC50 up to about 30 µM;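 also: compound exposure lasted 48 hours before the viability readout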); conditions: CellTiter-Glo ATP luminescence
# [7] = viability loss in pontine glioma line – cell-based, SU-DIPG-XIII, MIPE5.0, CellTiter-Glo, qHTS, dose response (AID 1347064; cut-off not given, nearly all actives have AC50 up to about 23 µM;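 as to AC50: cells exposed to compound for 48 hours before the viability read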); conditions: CellTiter-Glo ATP luminescence
# [8] = viability loss in pontine glioma line – cell-based, SU-DIPG-XXV, MIPE5.0, CellTiter-Glo, qHTS, dose response (AID 1347065; cut-off not given, nearly all actives have AC50 up to about 26 µM;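 also: cells exposed to compound for 48 hours before ATP readout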); conditions: CellTiter-Glo ATP luminescence
# [9] = JHH-DIPG-1 glioma cell viability, MIPE5.0 library, CellTiter-Glo luminescence, qHTS (AID 1347067; cut-off not given, nearly all actives have AC50 up to about 26 µM;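 also: cells exposed to compound for 48 hours before readout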); conditions: JHH-DIPG-1 glioma viability, CellTiter-Glo ATP luminescence
# [10] = growth inhibition, single agents and combos, LFS_MB_1R, cell-based, cisplatin or BGB combos, synergistic combos for chromothripsis tumors (AID 1671452); conditions: LFS_MB_1R medulloblastoma cells, stronger effect = higher value;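 also: cells exposed for 96 hours before readout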
# [11] = growth inhibition, single agents and combos, CRL2098, cell-based, BGB or cisplatin IC20 combos, synergistic combos for chromothripsis tumors (AID 1671454); conditions: CRL2098 osteosarcoma cells, drug combinations, stronger effect = higher value;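 also: cells exposed for 96 h before readout; 0% = vehicle DMSO and 100% = killing by high DMSO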
# [12] = growth inhibition, single agents and combos, HD-MB03, cell-based, BGB or cisplatin IC20 combos, synergistic combos for chromothripsis tumors (AID 1671455; in the data active = inhibition above about 83%;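 also: 0% = vehicle DMSO and 100% = high DMSO as cytotoxic control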); conditions: HD-MB03 medulloblastoma cells, stronger effect = higher value
# [13] = growth inhibition, single agents and combos, UWB1.289, cell-based, BGB or cisplatin combos, synergistic combos for chromothripsis tumors (AID 1671456); conditions: UWB1.289 ovarian carcinoma cells, stronger effect = higher value;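 also: cells exposed to compound for four days; 0% = vehicle DMSO and 100% = killing by high DMSO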
# [14] = growth inhibition, single agents and combos, LFS_MB_2R, cell-based, cisplatin combos, synergistic combos for chromothripsis tumors (AID 1671457); conditions: LFS_MB_2R medulloblastoma cells, stronger effect = higher value;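 also: cells exposed to compound for four days before readout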
# [15] = UWB1.289_BRCA1 ovarian cancer growth, cell-based, BGB or cisplatin combinations (AID 1671459); conditions: UWB1.289 BRCA1 ovarian carcinoma, drug combinations, stronger effect = higher value
# [16] = drug combination toxicity in non-malignant astrocytes – cell-based, BGB or cisplatin IC20 combos, cytotoxicity control for chromothriptic childhood tumor combination screen (AID 1671460); conditions: Human astrocytes, viability inhibition, drug combinations, at 0.5 µM, stronger effect = higher value;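 also: cells exposed to compounds for 96 hours before viability readout; 0% = vehicle and 100% = killing control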
# [17] = BT084 cell growth, single and combined drugs, ICGC_MB145, cisplatin and BGB IC40 combos (AID 1671461); conditions: BT084 medulloblastoma cells, drug combinations, stronger effect = higher value;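 also: cells exposed to drugs for 96 hours; 0% = vehicle DMSO and 100% = high DMSO full killing control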
# [18] = RCMB18 cell growth, single agent and combined, cisplatin and BGB IC40 combos (AID 1671462); conditions: RCMB18 medulloblastoma cells, stronger effect = higher value;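 also: cells exposed to compound for four days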
# [19] = CRL1545 cell growth, single agent and combined, cisplatin and BGB IC20 combos (AID 1671464); conditions: CRL1545 osteosarcoma cells, stronger effect = higher value;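 also: cells exposed to compound for 96 hours before readout; 0% = vehicle DMSO and 100% = high DMSO killing control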
# [20] = biological target: ATP-dependent translocase ABCB1 (Homo sapiens) (UniProt P08183); experiment: P-glycoprotein substrate transport blockade – cell-based (AID 377; in the data active = fluorescence slope change above about 50%); conditions: MDR1-expressing cells, fluorescent substrate accumulation slope; stronger effect = higher value; concentration not given here
# Sequence of ATP-dependent translocase ABCB1 (Homo sapiens) (P08183 whole entry, looked up): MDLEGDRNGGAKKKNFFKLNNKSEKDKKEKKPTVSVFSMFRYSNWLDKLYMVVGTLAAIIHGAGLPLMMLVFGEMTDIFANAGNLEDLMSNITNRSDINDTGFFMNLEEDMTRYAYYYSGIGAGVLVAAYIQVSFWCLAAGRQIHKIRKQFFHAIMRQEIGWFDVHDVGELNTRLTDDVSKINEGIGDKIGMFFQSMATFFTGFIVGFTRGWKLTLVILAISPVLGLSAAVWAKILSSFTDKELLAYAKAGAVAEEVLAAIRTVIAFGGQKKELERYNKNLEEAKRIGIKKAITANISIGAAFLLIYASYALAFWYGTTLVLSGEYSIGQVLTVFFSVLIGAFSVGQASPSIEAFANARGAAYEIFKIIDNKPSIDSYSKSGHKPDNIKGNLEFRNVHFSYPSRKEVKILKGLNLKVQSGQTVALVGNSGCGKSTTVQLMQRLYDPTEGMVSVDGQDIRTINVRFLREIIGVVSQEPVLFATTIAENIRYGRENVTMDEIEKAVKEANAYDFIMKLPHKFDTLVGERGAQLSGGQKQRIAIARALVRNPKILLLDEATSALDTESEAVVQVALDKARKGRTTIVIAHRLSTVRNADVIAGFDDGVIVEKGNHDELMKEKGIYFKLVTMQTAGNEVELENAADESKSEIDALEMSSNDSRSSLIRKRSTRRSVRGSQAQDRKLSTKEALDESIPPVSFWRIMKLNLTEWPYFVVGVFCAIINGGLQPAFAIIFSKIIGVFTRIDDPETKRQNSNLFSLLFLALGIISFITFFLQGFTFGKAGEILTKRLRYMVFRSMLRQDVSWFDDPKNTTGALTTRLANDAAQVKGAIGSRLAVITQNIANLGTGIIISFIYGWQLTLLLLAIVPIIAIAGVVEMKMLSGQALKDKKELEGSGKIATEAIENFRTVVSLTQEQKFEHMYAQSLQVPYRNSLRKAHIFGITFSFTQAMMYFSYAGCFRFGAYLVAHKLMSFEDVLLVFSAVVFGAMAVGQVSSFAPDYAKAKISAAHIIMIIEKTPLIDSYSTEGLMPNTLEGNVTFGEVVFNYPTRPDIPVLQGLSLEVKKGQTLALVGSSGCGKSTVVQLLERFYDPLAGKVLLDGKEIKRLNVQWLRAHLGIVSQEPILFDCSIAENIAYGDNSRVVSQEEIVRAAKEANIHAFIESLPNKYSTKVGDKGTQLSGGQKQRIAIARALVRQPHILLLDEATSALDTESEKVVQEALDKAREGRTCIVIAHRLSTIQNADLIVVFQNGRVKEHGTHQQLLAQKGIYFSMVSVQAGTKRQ
# [21] = measured here: combination with cisplatin, at 0.5 µM
# [22] = measured here: combination with cisplatin, at 5 µM
smiles,measurement,setting,value
CC(S)C(=O)NCC(=O)O (stereo not given),outcome,[1],inactive
same,outcome,[2],inactive
same,outcome,[3],inactive
CCCN(CCC)CCc1cccc2c1CC(=O)N2,luciferase signal,[4],48 AU (inactive)
same,z-score,[5],0.47 (inactive)
O=C1Cc2cc(CCN3CCN(c4nsc5ccccc45)CC3)c(Cl)cc2N1,AC50,[6],26.4 µM (active)
same,AC50,[2],23.5 µM (active)
same,z-score,[5],-0.165 (inactive)
CCN(C)C(=O)Oc1cccc([C@H](C)N(C)C)c1,outcome,[1],inactive
same,outcome,[2],inactive
same,z-score,[5],0.825 (inactive)
O=C(O)[C@H](O)[C@@H](O)[C@H](O[C@@H]1O[C@H](CO)[C@H](O)[C@H](O)[C@H]1O)[C@H](O)CO,outcome,[7],inactive
same,outcome,[8],inactive
same,outcome,[9],inactive
same,outcome,[3],inactive
O=C(O)c1cc(=O)[nH]c(=O)[nH]1,outcome,[1],inactive
same,outcome,[6],inactive
same,outcome,[7],inactive
same,outcome,[8],inactive
same,outcome,[2],inactive
same,outcome,[9],inactive
same,outcome,[3],inactive
same,inhibition,[10]; at 0.5 µM,-8.32% (inactive) and -28.4% (inactive)
same,inhibition,"[10]; measured here: combination with BGB IC40, at 0.05 µM",-17.9% and -11.5%
same,inhibition,[10]; [21],16.2% and -37.9%
same,inhibition,[10]; [22],-31% and -23.1%
same,inhibition,[11]; at 0.5 µM,2.38% (inactive) and -59.4% (inactive)
same,inhibition,"[11]; measured here: combination with BGB at IC20, at 0.5 µM",-8.75% and -29.4%
same,inhibition,"[11]; measured here: combination with cisplatin at IC20, at 0.5 µM",11.3% and -77.4%
same,inhibition,[12]; at 0.5 µM,6.65% (inactive) and -10.7% (inactive)
same,inhibition,"[12]; measured here: combo with BGB at IC20, at 0.5 µM",8.02% and -14.5%
same,inhibition,"[12]; measured here: combo with cisplatin at IC20, at 0.5 µM",1.03% and -2.03%
same,inhibition,[13]; at 0.5 µM,9.26% (inactive) and -11.7% (inactive)
same,inhibition,"[13]; measured here: inhibition with BGB combination, at 0.05 µM",1.2% and -34.8%
same,inhibition,"[13]; measured here: inhibition with cisplatin combination, at 0.05 µM",-6.87% and -27.5%
same,inhibition,[14]; at 0.5 µM,8.17% (inactive) and -25% (inactive)
same,inhibition,[14]; [21],-0.428% and -22.3%
same,inhibition,[14]; [22],15.8% and -23.2%
same,inhibition,"[15]; BGB combination, concentration series, at 5 µM",11.8% and -20.6%
same,inhibition,[15]; at 0.5 µM,7.12% (inactive) and -21.5% (inactive)
same,inhibition,"[15]; cisplatin combination, concentration series, at 5 µM",16.5% and -12.9%
same,inhibition,[16],6.1% (inactive) and -13.7% (inactive)
same,inhibition,[16]; measured here: combo with BGB IC20,3.75% and -11.6%
same,inhibition,[16]; measured here: combo with cisplatin IC20,18.5% and -10.3%
same,inhibition,[17]; at 0.5 µM,0.676% (inactive) and -23.4% (inactive)
same,inhibition,"[17]; cisplatin combination, at 0.5 µM",4.02% and -10.6%
same,inhibition,"[17]; cisplatin combination, at 5 µM",-30.1% and 9.58%
same,inhibition,"[17]; measured here: BGB IC40 combination 0.05 uM, at 0.05 µM",29.1% and 10.4%
same,inhibition,"[17]; single agent, at 5 µM",10.6% and -23.7%
same,inhibition,[18]; at 0.5 µM,4.65% (inactive) and -11.2% (inactive)
same,inhibition,"[18]; cisplatin combo, at 5 µM",33.1% and 20.6%
same,inhibition,"[18]; measured here: BGB IC40 combination, at 0.05 µM",20.2% and -17.2%
same,inhibition,[18]; [21],10.8% and 27.7%
same,inhibition,"[18]; single agent, at 5 µM",-13.7% and -20.9%
same,inhibition,[19]; at 0.5 µM,-2.03% (inactive) and 7.29% (inactive)
same,inhibition,"[19]; measured here: with BGB IC20 combination, at 0.5 µM",-9.08% and 1.78%
same,inhibition,"[19]; measured here: with cisplatin IC20 combination, at 0.5 µM",1.49% and 10%
same,inhibition,"[19]; single agent, at 0.05 µM",0.986% and -9.64%
same,inhibition,"[19]; single agent, at 5 µM",-15.6% and -9.76%
CC(C)(Oc1ccc(C2CC2(Cl)Cl)cc1)C(=O)O (stereo not given),outcome,[1],inactive
same,outcome,[7],inactive
same,outcome,[8],inactive
same,outcome,[2],inactive
same,outcome,[9],inactive
same,outcome,[3],inactive
same,z-score,[5],0.695 (inactive)
COc1cc2c(c(OC)c1OC)-c1ccc(OC)c(=O)cc1[C@@H](NC(C)=O)CC2,fluorescence slope change,[20],7.7% (inactive)
same,AC50,[1],0.105 µM (active)
same,outcome,[6],inactive
same,AC50,[7],0.0525 µM (active)
same,AC50,[8],0.0417 µM (active)
same,AC50,[9],0.0295 µM (active)
same,IC50,[3],0.0468 µM (active)
same,luciferase signal,[4],88 AU (inactive)
same,z-score,[5],-0.69 (inactive)
